Read-out in assay [1]: Cyclin Dependent Kinase Inhibitor 1A (CDKN1A), CDKN1A (gene 1026)
Description: LTEA_HepaRG_CDKN1A: Life Technologies and Expression Analysis (LTEA) Assay for Cyclin Dependent Kinase Inhibitor 1A (CDKN1A) using HepaRG (AID 2283450). Particulars: mRNA level, 48 h; actives raise or lower the signal. In short, it runs like this:
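Gain or loss of CDKN1A transcript is scored by bidirectional fitting against 0.5% DMSO vehicle. Human HepaRG cultures receive chemicals for 48 h across an 8-point series peaking at 100 uM; expression comes from qRT-PCR.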

Read-out in assay [2]: catalase (CAT), CAT (gene 847)
Briefly: LTEA_HepaRG_CAT: Life Technologies and Expression Analysis (LTEA) Assay for catalase (CAT) using HepaRG (AID 2283452). Particulars: mRNA level, 48 h; actives raise or lower the signal. In short, it runs like this:
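HepaRG cells in serum-free induction medium, 0.5% DMSO vehicle, exposed 48 h in duplicate over 8 half-log concentrations from 100 uM. CAT mRNA measured by qRT-PCR, normalized to ACTB, GAPDH, POLR2A; bidirectional fit versus DMSO.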

Read-out in assay [3]: flavin-containing dimethylaniline monooxygenases 3 (FMO3), FMO3 (gene 2328)
Briefly: LTEA_HepaRG_FMO3: Life Technologies and Expression Analysis (LTEA) Assay for flavin-containing dimethylaniline monooxygenases 3 (FMO3) using HepaRG (AID 2283453). The following applies: mRNA level, 48 h; actives raise or lower the signal. The procedure, abridged: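 Differentiated HepaRG cells in serum-free induction medium, exposed 48 h in duplicate to 8 half-log concentrations up to 100 uM in 0.5% DMSO. FMO3 mRNA by qRT-PCR, normalized to ACTB, GAPDH, POLR2A; bidirectional fit vs DMSO.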

Read-out in assay [4]: Cytochrome P450 (CYP1A1), CYP1A1 (gene 1543)
Description: LTEA_HepaRG_CYP1A1: Life Technologies and Expression Analysis (LTEA) Assay for Cytochrome P450 (CYP1A1) using HepaRG (AID 2283454). The following applies: mRNA level, 48 h; actives raise or lower the signal. The procedure, abridged: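 Using HepaRG cultures with 0.5% DMSO as vehicle, eight-concentration exposures (max 100 uM) lasted 48 h. Transcript levels were measured by TaqMan qRT-PCR and normalized to ACTB, GAPDH and POLR2A.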

Read-out in assay [5]: CFLAR gene, CFLAR (gene 8837)
Description: LTEA_HepaRG_CFLAR: Life Technologies and Expression Analysis (LTEA) Assay for CFLAR gene using HepaRG (AID 2283455). Particulars: mRNA level, 48 h; actives raise or lower the signal. In short, it runs like this: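 Differentiated HepaRG cells in serum-free induction medium were exposed 48 h in duplicate to eight half-log concentrations up to 100 uM in 0.5% DMSO; mRNA measured by TaqMan qRT-PCR, normalized to ACTB, GAPDH, POLR2A; bidirectional fitting versus DMSO.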

Read-out in assay [6]: Forkhead box O1 (FOXO1), FOXO1 (gene 2308)
Description: LTEA_HepaRG_FOXO1: Life Technologies and Expression Analysis (LTEA) Assay for Forkhead box O1 (FOXO1) using HepaRG (AID 2283456). Particulars: mRNA level, 48 h; actives raise or lower the signal. The procedure, abridged: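 Differentiated HepaRG cells, in serum-free induction medium with 0.5% DMSO, exposed 48 h in duplicate to 8-point half-log series from 100 uM. FOXO1 mRNA measured by TaqMan qRT-PCR, normalized to ACTB, GAPDH, POLR2A; bidirectional fit versus DMSO.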

Assay [7] can be described thus: CEETOX_H295R_TESTO: CeeTox H295R High-throughput Steroidogenesis Assay for Testosterone (TESTO) (AID 2283457). Particulars: actives raise or lower the signal. The procedure, abridged: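 Steroidogenesis in H295R cells following OECD 456 with minor changes; 48 h exposure. Medium testosterone by HPLC-MS/MS, DMSO as baseline, with MTT viability run in parallel.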
Read-out in assay [8]: growth arrest and DNA damage 45 (GADD45A), GADD45A (gene 1647)
Briefly: LTEA_HepaRG_GADD45A: Life Technologies and Expression Analysis (LTEA) Assay for growth arrest and DNA damage 45 (GADD45A) using HepaRG (AID 2283458). Particulars: mRNA level, 48 h; actives raise or lower the signal. In short, it runs like this:
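Cells plated and cultured 48 h, switched to serum-free induction medium, then dosed for 48 h (100 uM top, half-log dilutions, 0.5% DMSO). RNA was isolated and transcript measured by Fluidigm qRT-PCR.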

Read-out in assay [9]: Forkhead box O3 (FOXO3), FOXO3 (gene 2309)
Description: LTEA_HepaRG_FOXO3: Life Technologies and Expression Analysis (LTEA) Assay for Forkhead box O3 (FOXO3) using HepaRG (AID 2283459). Particulars: mRNA level, 48 h; actives raise or lower the signal. The procedure, abridged: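 Differentiated human HepaRG cells, 48 h post-plating, exposed in duplicate for 48 h in serum-free induction medium; 8-point half-log series from 100 uM in 0.5% DMSO. FOXO3 mRNA by TaqMan qRT-PCR, normalized to ACTB/GAPDH/POLR2A; bidirectional fit versus DMSO.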

Read-out in assay [10]: ABC Transporter (ABCB1), ABCB1 (gene 5243)
Description: LTEA_HepaRG_ABCB1: Life Technologies and Expression Analysis (LTEA) Assay for ABC Transporter (ABCB1) using HepaRG (AID 2283460). The following applies: mRNA level, 48 h; actives raise or lower the signal. In short, it runs like this:
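HepaRG cells exposed in duplicate for 48 h in serum-free induction medium to eight half-log concentrations up to 100 uM in 0.5% DMSO. ABCB1 mRNA quantified by qRT-PCR, normalised to ACTB, GAPDH and POLR2A; fitted bidirectionally versus DMSO.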

Read-out in assay [11]: growth arrest and DNA damage 45 (GADD45B), GADD45B (gene 4616)
Briefly: LTEA_HepaRG_GADD45B: Life Technologies and Expression Analysis (LTEA) Assay for growth arrest and DNA damage 45 (GADD45B) using HepaRG (AID 2283461). Particulars: mRNA level, 48 h; actives raise or lower the signal. In short, it runs like this:
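Human HepaRG monolayers receive chemicals for 48 h at eight half-log concentrations, highest 100 uM, in 0.5% DMSO. Expression is measured by TaqMan qRT-PCR and normalized to ACTB, GAPDH and POLR2A.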

Read-out in assay [12]: ABC Transporter (ABCB11), ABCB11 (gene 8647)
Description: LTEA_HepaRG_ABCB11: Life Technologies and Expression Analysis (LTEA) Assay for ABC Transporter (ABCB11) using HepaRG (AID 2283463). The following applies: mRNA level, 48 h; actives raise or lower the signal. The procedure, abridged: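 Differentiated human HepaRG cells in serum-free induction medium, dosed in duplicate for 48 h. Eight-point half-log series from 100 uM in 0.5% DMSO; ABCB11 mRNA by qRT-PCR, normalized to ACTB, GAPDH, POLR2A, fitted bidirectionally versus DMSO.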

Read-out in assay [13]: ABC Transporter (ABCC2), ABCC2 (gene 1244)
Description: LTEA_HepaRG_ABCC2: Life Technologies and Expression Analysis (LTEA) Assay for ABC Transporter (ABCC2) using HepaRG (AID 2283464). Particulars: mRNA level, 48 h; actives raise or lower the signal. In short, it runs like this: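 After plating and 48 h culture, HepaRG medium is replaced with serum-free induction medium and chemicals are added (8 concentrations, max 100 uM, 0.5% DMSO) for 48 h. Total RNA then undergoes qRT-PCR for ABCC2 with housekeeping normalization.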

Read-out in assay [14]: Broad substrate specificity ATP-binding cassette transporter ABCG2 (Homo sapiens) (UniProt Q9UNQ0)
Description: LTEA_HepaRG_ABCG2: Life Technologies and Expression Analysis (LTEA) Assay for ABC Transporter (ABCG2) using HepaRG (AID 2283465). Particulars: mRNA level, 48 h; actives raise or lower the signal. The procedure, abridged:
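Differentiated HepaRG cells were exposed for 48 h in serum-free induction medium to 8 half-log concentrations, top 100 uM, in 0.5% DMSO. ABCG2 mRNA was measured by qRT-PCR, normalized to ACTB, GAPDH and POLR2A, with bidirectional fitting versus DMSO.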

Read-out in assay [15]: Peroxisomal acyl-coenzyme A oxidase 1 (ACOX1) gene, ACOX1 (gene 51)
Description: LTEA_HepaRG_ACOX1: Life Technologies and Expression Analysis (LTEA) Assay for Peroxisomal acyl-coenzyme A oxidase 1 (ACOX1) gene using HepaRG (AID 2283467). The following applies: mRNA level, 48 h; actives raise or lower the signal. In short, it runs like this:
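HepaRG cells, plated 48 h then switched to serum-free induction medium, were exposed in duplicate for 48 h to 8-point half-log concentrations up to 100 uM in 0.5% DMSO. ACOX1 mRNA was measured by qRT-PCR, normalized to ACTB/GAPDH/POLR2A, and fitted bidirectionally versus DMSO.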

Read-out in assay [16]: Alkaline Phosphatase, Placental (ALPP) gene, ALPP (gene 250)
Description: LTEA_HepaRG_ALPP: Life Technologies and Expression Analysis (LTEA) Assay for Alkaline Phosphatase, Placental (ALPP) gene using HepaRG (AID 2283468). The following applies: mRNA level, 48 h; actives raise or lower the signal. The procedure, abridged: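 Using human liver HepaRG cells, chemicals are tested in duplicate over 48 h at half-log concentrations topping at 100 uM; phenobarbital 1 mM serves as induction control. ALPP mRNA change by qRT-PCR, bidirectional fit against vehicle.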

Read-out in assay [17]: Cyclin D1 (CCND1), CCND1 (gene 595)
Briefly: LTEA_HepaRG_CCND1: Life Technologies and Expression Analysis (LTEA) Assay for Cyclin D1 (CCND1) using HepaRG (AID 2283451). Particulars: mRNA level, 48 h; actives raise or lower the signal. The procedure, abridged:
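Expression change is measured by qRT-PCR in HepaRG cells after 48 h treatment across eight concentrations topping at 100 uM, with duplicate wells and DMSO (0.5%) serving as baseline for bidirectional fitting.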

Read-out in assay [18]: Cyclin D2 (CCND2), CCND2 (gene 894)
Briefly: LTEA_HepaRG_CCND2: Life Technologies and Expression Analysis (LTEA) Assay for Cyclin D2 (CCND2) using HepaRG (AID 2283449).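 Note: CCND2 transcript measured by TaqMan qRT-PCR and normalised to three housekeeping genes.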 The following applies: mRNA level, 48 h; actives raise or lower the signal. The procedure, abridged:
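Chemicals in 0.5% DMSO, eight half-log concentrations from 100 uM top, were applied in duplicate for 48 h to human HepaRG cells in serum-free induction medium. CCND2 mRNA by TaqMan qRT-PCR, normalised to ACTB/GAPDH/POLR2A; bidirectional fit versus DMSO.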

Read-out in assay [19]: ATP-citrate lyase (ACLY), ACLY (gene 47)
Description: LTEA_HepaRG_ACLY: Life Technologies and Expression Analysis (LTEA) Assay for ATP-citrate lyase (ACLY) using HepaRG (AID 2283466). The following applies: mRNA level, 48 h; actives raise or lower the signal. The procedure, abridged: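 Differentiated HepaRG cells exposed 48 h in serum-free induction medium to eight half-log concentrations up to 100 uM in 0.5% DMSO, duplicates. Transcript measured by Fluidigm TaqMan qRT-PCR, normalized to ACTB, GAPDH, POLR2A; bidirectional fit versus DMSO.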

Activity calls are given as the source filed them. Rule for the calls: active = hit-call score of the fitted dose curve at least 0.9, where 1 is the maximum; inactive = score below 0.9.

Broad substrate specificity ATP-binding cassette transporter ABCG2 (Homo sapiens), sequence (Q9UNQ0 whole entry, looked up): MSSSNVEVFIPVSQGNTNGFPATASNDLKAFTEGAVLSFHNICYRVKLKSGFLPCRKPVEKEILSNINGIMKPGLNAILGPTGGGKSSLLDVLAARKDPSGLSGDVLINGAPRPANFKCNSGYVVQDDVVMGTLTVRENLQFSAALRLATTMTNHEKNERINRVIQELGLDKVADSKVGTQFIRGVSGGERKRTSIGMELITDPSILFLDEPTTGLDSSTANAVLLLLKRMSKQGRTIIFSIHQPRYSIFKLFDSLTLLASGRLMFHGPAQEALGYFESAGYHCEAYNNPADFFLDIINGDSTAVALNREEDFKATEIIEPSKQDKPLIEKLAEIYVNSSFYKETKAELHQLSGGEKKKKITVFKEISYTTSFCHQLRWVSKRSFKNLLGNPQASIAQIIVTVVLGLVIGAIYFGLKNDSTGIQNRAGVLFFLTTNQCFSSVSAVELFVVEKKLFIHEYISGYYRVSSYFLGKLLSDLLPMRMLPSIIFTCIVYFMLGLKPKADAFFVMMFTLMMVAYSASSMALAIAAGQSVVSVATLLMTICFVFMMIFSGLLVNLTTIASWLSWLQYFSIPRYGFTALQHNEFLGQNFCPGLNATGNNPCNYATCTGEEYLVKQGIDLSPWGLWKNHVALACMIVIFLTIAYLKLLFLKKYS

`Nc1cccc2c(N)cccc12`: the outcome in assay [1], in assay [2], in [3], in [5], in assay [6] and in assay [7] was inactive. The molecule was classed as inactive in assay [8], in assay [10], in assay [11], in [13], in [14] and in [15]. Moreover, the outcome in assay [16] was inactive. The AC50 (in general, the concentration giving half of the maximal activity seen) in assay [4] was 9 µM (active); in assay [9], 22.4 µM (active); in [12] it was 50 µM (active).

For `CCCCCCCCOC(=O)CCCCCCCCC(=O)OCCCCCCCC`, the outcome in assay [1], in assay [17], in assay [2], in assay [3], in assay [5] and in assay [6] was inactive. In addition, the call in assay [8], in assay [9], in assay [10], in assay [11], in assay [12] and in assay [13] was inactive. For the same molecule, the outcome in assay [14], in assay [15] and in assay [16] was inactive. Besides, in assay [4], the AC50 was 30.3 µM (active).

For the molecule `OC1CCC(C2CCCCC2)CC1` (stereo not given), the outcome in assay [18], in assay [1], in assay [2], in [3], in assay [4] and in [5] was inactive. The molecule was classed as inactive in assay [6], in [8], in assay [9], in assay [10], in assay [11] and in assay [12]. Further, the molecule was classed as inactive in assay [13], in [14], in assay [19], in assay [15] and in assay [16].

In the case of `CCOC(=O)CC(O)(CC(=O)OCC)C(=O)OCC`, the result in assay [18], in assay [1], in assay [2], in [3], in [4] and in assay [5] was inactive. Besides, the outcome in assay [6], in assay [8], in assay [9], in assay [10], in assay [11] and in [12] was inactive. Also, the molecule was called inactive in [13], in [14], in assay [15] and in assay [16].

The record behind these values is PubChem BioAssay (EPA / NIEHS).
